We go through 31 compounds from PubChem BioAssay (Tox21).

Inconclusive results are not listed. Unmarked numbers belong to inactive results. The source made the active and inactive calls. Calls come from the whole dose curve; as a rule, active = well fitted curve in the direction sought with a large enough effect in the repeat runs; inconclusive = weak or mixed curves; inactive = no such curve, though single readings can be large; an effect the other way counts as inactive or inconclusive.

The nature of test [1]: qHTS assay to identify small molecule agonists of the RXR signaling pathway - cell viability counter screen (AID 1159529).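 Note: HEK 293T cells carrying an RXR-alpha UAS beta-lactamase reporter; nearly all actives have a fitted effect of over 50% in size.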 A digest of the protocol: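 In this parallel viability measure, GeneBLAzer RXR-alpha HEK 293T cells (2% charcoal-stripped FBS) were given a 5 hr preincubation, treated with compounds 16 hr at 37 C, and read by CellTiter-Glo luminescence.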
Test [2] can be described thus: qHTS assay to identify small molecule antagonists of the retinoid acid receptor (RAR) signaling pathway - cell viability counter screen (AID 1159551). Note: nearly all actives have a fitted effect of over 35% in size. Put shortly:
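C3RL4 RARE-luciferase cells, 1,000/well, incubated overnight, then dosed with compound plus 1 uM retinol (final). After 6 hr at 37 C, viability read by CellTiter-Glo ATP luminescence following 30 min at room temperature.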
For orientation: qHTS replaces the single test concentration by a dilution series.

The nature of test [3]: qHTS assay to identify small molecule antagonists of the retinoic acid receptor (RAR) signaling pathway (AID 1159552; note: nearly all actives have a fitted effect of over 50% in size). A digest of the protocol: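 C3RL4 RARE-luc cells, overnight plating; retinol 1 uM final added right after compound; 6 hr 37 C; luciferase read at 30 min RT.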
Test [4] in a line: qHTS assay to identify small molecule agonists of the retinoic acid receptor (RAR) signaling pathway (AID 1159553). Note: potency is the fitted concentration of half-maximal effect. The note with it: C3RL4 RARE luciferase reporter, agonist, 6 h; activation: at 73.3 µM (top of the series). Put shortly:
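C3RL4 RARE-luciferase cells were seeded at 1,000/well and grown overnight at 37 C, then exposed to compounds for 6 hr at 37 C, 5% CO2. Luciferase reagent was added and luminescence was read after 30 min at room temperature.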

Test [5] in a line: qHTS assay to identify small molecule antagonists of the estrogen related receptor (ERR) signaling pathway from Tox21 library - cell viability counter screen (AID 1224834). Note: nearly all actives have a fitted effect of over 30% in size. Put shortly:
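ERR reporter cells, 2,000 per well, rested 6 h, then exposed to compound in DMSO for 17.5 hours at 37 C. Viability read as fluorescence after 30 min with CellTiter-Fluor.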

Test [6] deals with Luciferin 4-monooxygenase (Photinus pyralis) (UniProt P08659). The experiment in a line: qHTS assay to identify small molecule inhibitors of firefly luciferase (AID 1224835). Note: nearly all actives have a fitted effect of over 25% in size. Note: potency is the fitted concentration of half-maximal effect. A digest of the protocol: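 Quantitative HTS format; KM concentrations of both substrates. Purified P. pyralis FLuc activity quantified from luminescence images.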
Sequence of Luciferin 4-monooxygenase (Photinus pyralis) (P08659 whole entry, looked up): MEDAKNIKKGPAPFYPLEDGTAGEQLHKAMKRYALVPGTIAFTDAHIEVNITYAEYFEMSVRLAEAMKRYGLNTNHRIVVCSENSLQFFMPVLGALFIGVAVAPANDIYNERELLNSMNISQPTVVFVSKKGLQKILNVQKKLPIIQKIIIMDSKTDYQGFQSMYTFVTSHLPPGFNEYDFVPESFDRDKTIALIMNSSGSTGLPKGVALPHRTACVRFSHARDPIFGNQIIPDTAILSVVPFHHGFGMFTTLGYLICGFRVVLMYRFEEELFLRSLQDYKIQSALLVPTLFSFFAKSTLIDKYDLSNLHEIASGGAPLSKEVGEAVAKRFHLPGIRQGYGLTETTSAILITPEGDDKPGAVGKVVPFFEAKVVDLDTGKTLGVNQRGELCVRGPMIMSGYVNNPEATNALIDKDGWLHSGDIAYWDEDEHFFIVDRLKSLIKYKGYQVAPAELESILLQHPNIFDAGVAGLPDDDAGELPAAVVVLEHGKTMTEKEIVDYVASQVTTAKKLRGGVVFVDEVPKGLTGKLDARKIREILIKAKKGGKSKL
Test [7] is described as follows: qHTS assay to identify small molecule agonists of the constitutive androstane receptor (CAR) signaling pathway - cell viability counter screen (AID 1224836). Note: nearly all actives have a fitted effect of over 45% in size. Put shortly: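 Using CellTiter-Fluor, viability of HepG2 cells harbouring hCAR and CYP2B6-2.2kb was measured following 23 h incubation with a 15-concentration compound series plus PK11195 (0.75 uM final).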

Test [8] in a line: qHTS assay to identify small molecule antagonists of the constitutive androstane receptor (CAR) signaling pathway - cell viability counter screen (AID 1224837). Note: nearly all actives have a fitted effect of over 45% in size. A digest of the protocol: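 HepG2 cells stably carrying hCAR and CYP2B6-2.2kb reporter, stimulated with 50 nM CITCO and compounds at 15 concentrations for 23 h at 37 C. Viability measured by CellTiter-Fluor fluorescence.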

Test [9] addresses Nuclear receptor subfamily 1 group I member 3 (Homo sapiens) (UniProt Q14994). The experiment in a line: qHTS assay to identify small molecule antagonists of the constitutive androstane receptor (CAR) signaling pathway (AID 1224838). Note: nearly all actives have a fitted effect of over 40% in size. Note: potency is the fitted concentration of half-maximal effect. A digest of the protocol:
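HepG2 cells stably carrying hCAR and a CYP2B6-2.2kb luciferase reporter, seeded 4 hrs before compound (15 concentrations). Stimulated with 50 nM CITCO for 24 hr at 37 C. ONE-Glo luminescence read after 30 min at room temperature.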
% is set by controls: 0 for no effect and ±100 for the full control effect.

Sequence of Nuclear receptor subfamily 1 group I member 3 (Homo sapiens) (Q14994 whole entry, looked up): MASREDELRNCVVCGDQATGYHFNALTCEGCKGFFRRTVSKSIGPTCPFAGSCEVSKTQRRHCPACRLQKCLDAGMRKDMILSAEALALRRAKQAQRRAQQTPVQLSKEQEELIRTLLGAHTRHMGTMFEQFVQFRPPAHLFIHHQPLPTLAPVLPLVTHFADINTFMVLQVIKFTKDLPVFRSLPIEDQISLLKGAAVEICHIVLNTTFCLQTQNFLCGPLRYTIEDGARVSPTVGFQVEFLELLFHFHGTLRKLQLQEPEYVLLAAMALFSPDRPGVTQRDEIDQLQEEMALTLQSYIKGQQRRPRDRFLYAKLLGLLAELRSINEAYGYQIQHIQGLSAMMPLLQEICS

For the compound `O=C(O)/C=C/c1ccccc1`, the result in test [1], in [2] and in test [7] was inactive. Further, the Potency result in test [3], in test [4], in test [5], in test [6] and in test [8] was “inactive” in each case.

With `CCC(C)N` (stereo not given), the compound was classed as inactive in test [1], in test [2] and in test [7]. Further, the Potency entry in test [3], in test [4], in test [6] and in test [8] was “inactive” in each case.

Regarding `O=C(COCCOCCOCC(=O)Nc1c(I)cc(I)c(C(=O)O)c1I)Nc1c(I)cc(I)c(C(=O)O)c1I`, the call in [1], in test [2] and in test [7] was inactive. Moreover, the Potency result in test [3], in [4], in test [5], in test [6] and in test [8] was “inactive” in each case.

For the compound `Cc1nc(C)nc(N2C[C@@H](C)N(c3ccnc([C@@H](C)O)n3)[C@@H](C)C2)n1`, the call in test [1], in test [2] and in [7] was inactive. In addition, the Potency entry in test [3], in test [4], in [5], in test [6] and in [8] was “inactive” throughout.

Consider `Cc1ccc(S(=O)(=O)NC(=O)NC2CCCCCCC2)cc1`, for which the result in test [1], in test [2] and in test [7] was inactive. The Potency entry in test [3], in test [4], in [5], in test [6] and in [8] was “inactive” throughout.

`CCC1Nc2cc(Cl)c(S(N)(=O)=O)cc2S(=O)(=O)N1` (stereo not given): the compound was classed as inactive in [1], in test [2] and in test [7]. The Potency entry in [3], in test [4], in test [6] and in test [8] was “inactive” in each case.

For the compound `CC(C)COC(=O)COc1ccc(Cl)cc1Cl`, the result in [2] and in test [7] was inactive. Also, the Potency result in [3], in test [4], in [5] and in test [8] was “inactive” each time. In addition, in [6], the Potency is 11.2 µM (active).

Consider `CCC(C)(CCC(C)C)C(=O)[O-].CCC(C)(CCC(C)C)C(=O)[O-].[Zn+2]` (stereo not given), for which the compound was classed as inactive in test [2] and in test [7]. Further, the Potency result in [3], in test [4], in [5] and in test [8] was “inactive” throughout. In addition, the Potency in test [6] is 25.2 µM (active).

Take `C[C@H]1O[C@H](O[C@H]2[C@H](O)[C@@H](O)[C@@H](O[C@H]3[C@H](O)[C@@H](O)[C@H](O)O[C@@H]3CO)O[C@@H]2CO)[C@H](O)[C@@H](O)[C@@H]1N[C@H]1C=C(CO)[C@@H](O)[C@H](O)[C@H]1O`: the outcome in [1], in [2] and in test [7] was inactive. Besides, the Potency entry in [3], in test [4], in test [6] and in test [8] was “inactive” in each case.

Consider `CCOC(=O)CCc1ccccc1`, for which the result in [1], in [2] and in [7] was inactive. Also, the Potency result in test [3], in test [4], in [6] and in [8] was “inactive” each time.

On to `CCC(CO)CO`, for which the call in test [2] and in test [7] was inactive. Further, the Potency result in [3], in test [4], in test [5], in test [6] and in [8] was “inactive” each time.

`CC(C)CCC(=O)CCC(C)C`: the outcome in test [2] and in [7] was inactive. The Potency entry in test [3], in [4], in test [6] and in [8] was “inactive” throughout.

On to `Nc1ccc(/C=C/c2ccc(N)cc2S(=O)(=O)O)c(S(=O)(=O)O)c1`, for which the activity change, negative = cytotoxicity in [1] was 1.24% [at 0.29 µM]; in test [2], 2.39% [at 0.349 µM]; in test [8] it was 10.1% [at 0.349 µM]. For the same compound, the figures for the activity, negative = inhibition in test [3] and in test [9] were 3.51% [at 0.349 µM] and -20.1% [at 0.349 µM], respectively. Further, the activation in [4] was -0.705% [at 0.756 µM]. Besides, the viability change, negative = cytotoxic was 2.37% [at 0.349 µM] in [5] and 6.71% [at 0.349 µM] in test [7]. The activity change, negative = inhibition in [6] is 0.257% [at 0.435 µM].

Consider `CC(C)CCO`, for which the result in test [1], in test [2] and in [7] was inactive. Also, the Potency result in [3], in [4], in test [5], in test [6] and in test [8] was “inactive” throughout.

Consider `Nc1ccnc(=O)[nH]1`, for which the outcome in test [1], in test [2] and in [7] was inactive. For the same compound, the Potency result in test [3], in test [4], in test [6] and in test [8] was “inactive” throughout.

Turning to `Cc1ccc2c(c1)c1c3n2CCNC3CCC1` (stereo not given), the compound was classed as inactive in test [1] and in test [2]. The Potency result in [3], in test [4] and in [6] was “inactive” in each case. The Potency in test [9] is 0.75 µM (active).

As for `CCCCCCCCCOCC1CO1` (stereo not given), the outcome in test [1], in test [2] and in [7] was inactive. The Potency result in [3], in test [4], in test [5], in test [8] and in test [9] was “inactive” each time.

`CC(=O)OC(C)(C)Cc1ccccc1`: the compound was called inactive in [1], in test [2] and in [7]. In addition, the Potency result in test [3], in test [4], in [5], in test [6] and in [8] was “inactive” throughout.

Regarding `Nc1cc(S(=O)(=O)O)ccc1S(=O)(=O)O`, the compound was called inactive in test [1], in [2] and in [7]. For the same compound, the Potency entry in test [3], in test [4], in test [5], in [6] and in [8] was “inactive” in each case.

Regarding `C1=C\CC/C=C\CC/1`, the outcome in test [1], in test [2] and in [7] was inactive. Further, the Potency result in test [3], in test [4], in test [5], in test [6], in test [8] and in test [9] was “inactive” each time.

On to `NC(Cc1c[nH]c2ccccc12)C(=O)O` (stereo not given), for which the result in [1], in test [2] and in test [7] was inactive. Besides, the Potency result in test [3], in test [4], in [5], in [6] and in test [8] was “inactive” throughout.

On to `OC[C@@H](O)[C@H](O)[C@@H](O)[C@@H](O)CO`, for which the call in [1], in test [2] and in test [7] was inactive. The Potency entry in [3], in [4], in test [5], in test [6] and in test [8] was “inactive” each time.

As for `C=C(C)[C@@H]1CC[C@@H](C)C[C@@H]1O`, the result in [1], in [2] and in test [7] was inactive. For the same compound, the Potency result in test [5], in [6] and in test [8] was “inactive” throughout.

As to `CCCCC(=O)N(C)C`, the compound was classed as inactive in test [2] and in [7]. Moreover, the Potency entry in test [3], in test [4], in [5], in test [6] and in [8] was “inactive” in each case.

Consider `CNC(=O)NC`, for which the compound was called inactive in test [1], in test [2] and in test [7]. Moreover, the Potency result in [3], in test [4], in [5], in [6] and in [8] was “inactive” in each case.

For `CC(=O)c1ccc(OCC(=O)N2CCCCC2)cc1`, the result in test [1], in [2] and in [7] was inactive. Further, the Potency result in [3], in test [8] and in [9] was “inactive” each time. The Potency in test [4] is 13.3 µM (active).

Turning to `NC(=O)C1(N2CCCCC2)CCN(CCCC(=O)c2ccc(F)cc2)CC1`, the compound was called inactive in test [1], in test [2] and in test [7]. The Potency result in test [3], in test [4], in test [5], in test [6] and in test [8] was “inactive” throughout.

Regarding `COc1ccc(OC)c(NC(=O)CC(C)=O)c1`, the call in test [1], in [2] and in test [7] was inactive. For the same compound, the Potency entry in test [3], in test [4], in [5], in test [6], in [8] and in test [9] was “inactive” in each case.

As for `CCCCOC(=O)[C@@H](C)Oc1ccc(Oc2ccc(C(F)(F)F)cn2)cc1`, the compound was called inactive in test [1], in test [2] and in test [7]. Moreover, the Potency entry in test [3], in test [4], in test [5], in test [6], in [8] and in test [9] was “inactive” each time.

With `CC(C)C(=O)c1ccccc1`, the compound was called inactive in test [1], in [2] and in [7]. Further, the Potency result in test [3], in test [4], in test [5], in [6] and in test [8] was “inactive” in each case.

In the case of `CC(=O)Nc1ncc([N+](=O)[O-])s1`, the compound was classed as inactive in [1], in test [2] and in [7]. For the same compound, the Potency entry in test [3], in [4], in [6] and in test [8] was “inactive” throughout.
